The text below walks through data of PubChem BioAssay (NCATS).

Records with an inconclusive call do not appear. Entries that show only a call come without a potency. Calls of active or inactive are those of the source. The call rests on the fitted dose curve; in most records, active means well fitted curve in the direction sought with a large enough effect; inconclusive means small, poorly fitted or top-dose-only effect, or another doubt; inactive means no such curve, though single readings can be large; an effect the other way counts as inactive or inconclusive.

The target in test [1] is Aldehyde dehydrogenase, mitochondrial (Homo sapiens) (UniProt P05091). Briefly: qHTS for Inhibitors of the Aldehyde Dehydrogenase Family (ALDH2) Primary screen (AID 2061308; further: nearly all actives have a fitted effect of over 55% in size). (Quantitative high-throughput screening tests each substance at several concentrations.)
Test [2] concerns the target Retinaldehyde dehydrogenase 3 (Homo sapiens) (UniProt P47895). Briefly: qHTS for Inhibitors of the Aldehyde Dehydrogenase Family (ALDH1A3) Primary screen (AID 2061315).

On to `COc1ccc2nc(-c3ccc(C#N)cc3)sc2c1`, for which the Potency entry in test [1] and in test [2] was “inactive” in each case.

Take `CC1=C(C(=O)NCc2ccccc2)C(c2ccccc2Br)N=C(Nc2nc3ccccc3o2)N1` (centres undefined): the Potency entry in test [1] and in test [2] was “inactive” each time.

For `Cc1ccc(NS(=O)(=O)c2cc3c(cc2NC(C)CO)NC(=O)CC3)cc1C` (centres undefined), the Potency result in test [1] and in test [2] was “inactive” each time.

`O=C(CSc1nnc(-c2cccc([S+](=O)([O-])N3CCCC3)c2)n1-c1ccccc1)Nc1cccc(F)c1`: the Potency entry in test [1] and in test [2] was “inactive” throughout.

Take `O=C(CNC(=O)c1ccc(-c2ccccc2)cc1)OC(C(=O)Nc1cc(C(F)(F)F)ccc1Cl)c1ccccc1` (centres undefined): the Potency entry in test [1] and in test [2] was “inactive” in each case.

With `Cn1c2cc(Br)sc2c2cnn(Cc3c(F)cccc3F)c(=O)c21`, the Potency result in test [1] and in test [2] was “inactive” in each case.

In the case of `O=[S+]([O-])(Nc1ccccc1)c1ccc(NCc2ccc(Cl)cc2O)cc1`, the Potency entry in test [1] and in test [2] was “inactive” in each case.

For the compound `COc1cccc(C2=Nn3c(nnc3-c3ccc(OC)c(OC)c3)SC2)c1`, the Potency result in test [1] and in test [2] was “inactive” each time.

Consider `CCOc1ccc(CCNC(=O)c2cc3sccc3n2Cc2cccc(C)c2)cc1OCC`, for which the Potency result in test [1] and in test [2] was “inactive” in each case.

Regarding `O=C(CNC(=O)c1ccccc1Cl)OC(C(=O)Nc1cc(C(F)(F)F)ccc1Cl)c1ccccc1` (centres undefined), the Potency entry in test [1] and in test [2] was “inactive” each time.

Turning to `Cc1cc2c(s1)c1cnn(Cc3c(F)ccc(F)c3Cl)c(=O)c1n2C`, the Potency entry in test [1] and in test [2] was “inactive” in each case.

Consider `Cc1ccc(-c2nccc(=O)n2CC(=O)N(C)C(C)c2ccco2)cc1` (centres undefined), for which the Potency entry in test [1] and in test [2] was “inactive” in each case.

Regarding `CCN(CC)CCCCn1c(-c2ccccc2)nc2c(NC3CCCCC3)nc(C)nc21`, the Potency entry in test [1] and in test [2] was “inactive” in each case.

For `O=C1CCCC2=C1C1(CCSC1)N=C(Nc1nc3ccccc3o1)N2` (centres undefined), the Potency result in test [1] and in test [2] was “inactive” each time.

Take `CC/C(C)=C/C(=O)OC1C(OC2(C)CCC3C(C4C(C)CCC42)C3(C)C)OC(C)C(O)C1O` (centres undefined): the Potency entry in test [1] and in test [2] was “inactive” in each case.

With `Cc1cc(NS(=O)(=O)c2ccc(NC(=O)Cc3ccc(Cl)cc3)cc2)no1`, the Potency entry in test [1] and in test [2] was “inactive” throughout.

As for `CN(C(=O)Nc1ccc2ccccc2c1)c1nnc(-c2ccncc2)s1`, the Potency entry in test [1] and in test [2] was “inactive” throughout.

Take `Cc1nc(N2CCOCC2)c2nc(-c3ccccc3)n(CCCN3CCOCC3)c2n1`: the Potency entry in test [1] and in test [2] was “inactive” throughout.

Take `Cc1nc(N2CCOCC2)c2nc(-c3ccccc3)n(CCN3CCOCC3)c2n1`: the Potency entry in test [1] and in test [2] was “inactive” throughout.

`C/C=C/C=C/C=C/C(=O)O[C@@H]1C=C(CO)[C@](O)(CO)[C@@]2(C)CCCC(C)(C)[C@H]12`: the Potency entry in test [1] and in test [2] was “inactive” throughout.

On to `O=C(OC/C=C/CSc1nnc(-c2cccc3ccccc23)o1)c1ccc(F)cc1`, for which the Potency entry in test [1] and in test [2] was “inactive” each time.

Regarding `CCOC(=O)c1csc(NC(=O)c2ccncc2NS(=O)(=O)c2ccc(C)cc2)n1`, the Potency entry in test [1] and in test [2] was “inactive” each time.

As for `CCOc1ccc(C(=O)Nc2ccc(-c3nn[nH]n3)cc2)cc1[N+](=O)[O-]`, the Potency entry in test [1] and in test [2] was “inactive” in each case.

Consider `Cn1nnnc1Sc1ncnc2scc(-c3ccc(C(F)(F)F)cc3)c12`, for which the Potency result in test [1] and in test [2] was “inactive” in each case.

For `Clc1ccc(CSc2nc3ncc(Br)cc3[nH]2)cc1`, the Potency entry in test [1] and in test [2] was “inactive” in each case.

Turning to `CN(C)c1ccc(-c2cc(O)c3ncccc3c2)cc1`, the Potency result in test [1] and in test [2] was “inactive” throughout.

As to `NC(=O)C1CCN(c2nc(-c3cccc(Cl)c3)cs2)CC1`, the Potency entry in test [1] and in test [2] was “inactive” in each case.

Consider `N[C@H](Cc1ccccc1)C(=O)Nc1ccc(Cl)cc1C(=O)c1ccc[nH]1`, for which the Potency result in test [1] and in test [2] was “inactive” each time.

Take `CO[C@H]1/C=C/[C@@](C)(O)/C=C/C(=O)O[C@H](C)[C@@H](C)CC/C=C/1C`: the Potency entry in test [1] and in test [2] was “inactive” in each case.

As to `O=S(=O)(NCCCNS(=O)(=O)c1c(F)cccc1F)c1ccc2c(c1)OCCO2`, the Potency result in test [1] and in test [2] was “inactive” each time.

As to `CCOC(=O)c1nn(-c2ccccc2)c(=O)c2c(N)sc(C)c12`, the Potency entry in test [1] and in test [2] was “inactive” each time.

Turning to `Cc1cc2c(s1)c1cnn(Cc3ccccc3Br)c(=O)c1n2C`, the Potency result in test [1] and in test [2] was “inactive” each time.

For `O=C1c2ccccc2C(=O)N1c1cccc2ncccc12`, the Potency entry in test [1] and in test [2] was “inactive” each time.

Consider `NC(=O)C1CCN(c2nc(-c3ccc(N)cc3)cs2)CC1`, for which the Potency entry in test [1] and in test [2] was “inactive” throughout.

With `COc1cc(O)c(C(CC(=O)N2CCC(C)CC2)c2ccc3c(c2)OCO3)c(OC)c1` (centres undefined), the Potency entry in test [1] and in test [2] was “inactive” in each case.

Regarding `CC(=O)c1cccc(NC(=O)Nc2nnc(-c3ccncc3)s2)c1`, the Potency result in test [1] and in test [2] was “inactive” each time.

Take `Cc1cc(C)c(-c2nnc(NC(=O)Nc3ccc4ccccc4c3)s2)c(C)c1`: the Potency result in test [1] and in test [2] was “inactive” throughout.

For the compound `O=C(CNC(=O)c1ccccc1)OC(C(=O)Nc1ccc2c(c1)OCO2)c1ccccc1` (centres undefined), the Potency entry in test [1] and in test [2] was “inactive” throughout.

As to `COc1cc(C2CC(=O)Nc3c2cc(Br)c2ccccc32)cc(OC)c1OC` (centres undefined), the Potency result in test [1] and in test [2] was “inactive” throughout.

For the compound `COc1ccc(C2Nc3ccccc3C(=O)N2Cc2ccccc2OC)cc1COc1c(C)cc(NC(C)=O)cc1C` (centres undefined), the Potency entry in test [1] and in test [2] was “inactive” throughout.

`Cc1cccc(NS(=O)(=O)c2ccc3c(c2)CCC(=O)N3)c1`: the Potency entry in test [1] and in test [2] was “inactive” each time.

Turning to `CC[C@H]1OC(=O)[C@H](C)[C@@H](O[C@H]2C[C@@](C)(OC)[C@@H](O)[C@H](C)O2)[C@H](C)[C@@H](O[C@@H]2O[C@H](C)C[C@H](N(C)C)[C@H]2O)[C@](C)(O)C[C@@H](C)/C(=N/OCOCCOC)[C@H](C)[C@@H](O)[C@]1(C)O`, the Potency result in test [1] and in test [2] was “inactive” each time.
